From PMC11062922 (Nature Chemical Biology, 2023)
Like-named read-outs stand apart in the source and are kept apart here.

What was measured:
Set-up in all cases: species or system human, MV4-11 + K-562 + COLO205 + SK-N-BE2 + OVCAR-8
[1] = tested on: TAOK1; conditions: read-out: apparent Kd, compound concentrations: 100 nM and 1000 nM (sheet 'Samples'), n = 1
[2] = tested on: ACVR2B; conditions: read-out: apparent Kd, compound concentrations: 100 nM and 1000 nM (sheet 'Samples'), n = 1
[3] = tested on: CSNK1A1; conditions: read-out: apparent Kd; compound concentrations: 100 nM and 1000 nM (sheet 'Samples'), CATDS: 4.3569659230054097E-2; n = 1
[4] = tested on: MAP2K1; conditions: read-out: apparent Kd, n = 1
[5] = tested on: NQO1; conditions: read-out: apparent Kd, compound concentrations: 100 nM and 1000 nM (sheet 'Samples'), n = 1
[6] = tested on: EPHA2; conditions: read-out: apparent Kd, n = 1
[7] = tested on: EPHA4; conditions: read-out: apparent Kd, n = 1
[8] = tested on: EPHB2; conditions: read-out: apparent Kd, n = 1
[9] = tested on: EPHB4; conditions: read-out: apparent Kd, n = 1
[10] = tested on: MAP4K5; conditions: read-out: apparent Kd; compound concentrations:100 nM and 1000 nM (sheet 'Samples'); n = 1
[11] = tested on: MAPKAPK2; conditions: read-out: apparent Kd, n = 1
[12] = tested on: NLK; conditions: read-out: apparent Kd, n = 1
[13] = tested on: PDGFRB; conditions: read-out: apparent Kd, n = 1
[14] = tested on: TGFBR2; conditions: read-out: apparent Kd, n = 1
[15] = tested on: PRKD3; conditions: read-out: apparent Kd, compound concentrations: 100 nM and 1000 nM (sheet 'Samples'), n = 1
[16] = tested on: BUB1; conditions: read-out: apparent Kd; compound concentrations:100 nM and 1000 nM (sheet 'Samples'); n = 1
[17] = tested on: MAPK9; conditions: read-out: apparent Kd; compound concentrations:100 nM and 1000 nM (sheet 'Samples'); n = 1
[18] = compound concentrations:100 nM and 1000 nM (sheet 'Samples')

Compound: COc1ccccc1CNC1=NC(=O)/C(=C/c2ccc3ncccc3c2)S1 [RO4503315-000]
- potency estimated from few doses ([1]; CATDS: 7.1757893284069299E-2): 1.13 µM

Compound: COc1ccc(Nc2nccc(N3CCC(NC(=O)Nc4ccc5c(c4)OCO5)C3)n2)cc1 (stereo not drawn) [GSK1379745A]
- potency estimated from few doses ([2]; CATDS: 4.7768277435408998E-2): 1.05 µM
- potency estimated from few doses [3]: 1.26 µM
- potency estimated from few doses ([4]; compound concentrations: 100 nM and 1000 nM (sheet 'Samples'), CATDS: 3.9281553351087697E-2): 1.56 µM
- potency estimated from few doses ([5]; CATDS: 4.3711719751433897E-2): 1.25 µM
- potency estimated from few doses ([1]; CATDS: 4.1153987901417902E-2): 1.41 µM

Compound: CCN(CC)CCOc1ccc(Nc2ncc3cc(-c4c(Cl)cccc4Cl)c(=O)n(C)c3n2)cc1 [SB-601273]
- potency estimated from few doses [6, 18]: 0.0303 µM
- potency estimated from few doses [7, 18]: 0.162 µM
- potency estimated from few doses [8, 18]: 0.108 µM
- potency estimated from few doses [9, 18]: 0.0302 µM
- potency estimated from few doses [10]: 2.36 µM
- potency estimated from few doses [11, 18]: 0.32 µM
- potency estimated from few doses [12, 18]: 1.31 µM
- potency estimated from few doses [13, 18]: 0.576 µM
- potency estimated from few doses [14, 18]: 1.26 µM

Compound: CN1C(=O)c2ccccc2N(C)c2nc(Nc3cnn(C4CCNCC4)c3)ncc21 [XMD-17-51]
- potency estimated from few doses ([15]; CATDS: 1.40532268775709E-2): 1.65 µM
- potency estimated from few doses ([1]; CATDS: 5.6290782434041703E-2): 0.0407 µM
- potency estimated from few doses ([14]; compound concentrations: 100 nM and 1000 nM (sheet 'Samples'), CATDS: 1.41245865647958E-2): 1.61 µM

Compound: Cc1ccc(O)cc1Nc1ccnc2cc(-c3ccccn3)ccc12.Cl [GW440139A]
- potency estimated from few doses ([2]; CATDS: 0.21714398687124201): 0.00563 µM
- potency estimated from few doses ([6]; compound concentrations: 100 nM and 1000 nM (sheet 'Samples'), CATDS: 2.9853649287190101E-2): 0.529 µM
- potency estimated from few doses ([7]; compound concentrations: 100 nM and 1000 nM (sheet 'Samples'), CATDS: 5.0335970342337201E-2): 0.0816 µM
- potency estimated from few doses ([8]; compound concentrations: 100 nM and 1000 nM (sheet 'Samples'), CATDS: 6.0515406545195598E-2): 0.052 µM
- potency estimated from few doses ([9]; compound concentrations: 100 nM and 1000 nM (sheet 'Samples'), CATDS: 9.4734389919906598E-2): 0.0209 µM
- potency estimated from few doses ([11]; compound concentrations: 100 nM and 1000 nM (sheet 'Samples'), CATDS: 2.53755109568197E-2): 1.57 µM
- potency estimated from few doses ([14]; compound concentrations: 100 nM and 1000 nM (sheet 'Samples'), CATDS: 0.155660799519896): 0.00912 µM

Compound: Cl.Oc1cccc(Nc2ccnc3cc(-c4ccncc4)ccc23)c1 [GW494601A]
- potency estimated from few doses ([2]; CATDS: 0.269416694406998): 0.00216 µM
- potency estimated from few doses ([6]; compound concentrations: 100 nM and 1000 nM (sheet 'Samples'), CATDS: 2.3824924917130601E-2): 0.6 µM
- potency estimated from few doses ([7]; compound concentrations: 100 nM and 1000 nM (sheet 'Samples'), CATDS: 3.3294473343985699E-2): 0.165 µM
- potency estimated from few doses ([8]; compound concentrations: 100 nM and 1000 nM (sheet 'Samples'), CATDS: 2.64855925277621E-2): 0.385 µM
- potency estimated from few doses ([9]; compound concentrations: 100 nM and 1000 nM (sheet 'Samples'), CATDS: 3.7673587952975797E-2): 0.11 µM
- potency estimated from few doses ([12]; compound concentrations: 100 nM and 1000 nM (sheet 'Samples'), CATDS: 1.9274779311166401E-2): 1.83 µM
- potency estimated from few doses ([13]; compound concentrations: 100 nM and 1000 nM (sheet 'Samples'), CATDS: 1.9069305404636899E-2): 1.97 µM
- potency estimated from few doses ([14]; compound concentrations: 100 nM and 1000 nM (sheet 'Samples'), CATDS: 0.14921911016535599): 0.00506 µM

Compound: Cc1ccc(O)cc1Nc1ccnc2cc(-c3ccc(CN4CCCCC4)o3)ccc12 [GW557777X]
- potency estimated from few doses ([2]; CATDS: 2.4906220143484401E-2): 0.0453 µM
- potency estimated from few doses ([6]; compound concentrations: 100 nM and 1000 nM (sheet 'Samples'), CATDS: 3.25409539793877E-2): 0.0189 µM
- potency estimated from few doses ([7]; compound concentrations: 100 nM and 1000 nM (sheet 'Samples'), CATDS: 4.01782030303919E-2): 0.0104 µM
- potency estimated from few doses ([8]; compound concentrations: 100 nM and 1000 nM (sheet 'Samples'), CATDS: 4.4697919041746297E-2): 0.00787 µM
- potency estimated from few doses ([9]; compound concentrations: 100 nM and 1000 nM (sheet 'Samples'), CATDS: 5.8010916452344102E-2): 0.00417 µM
- potency estimated from few doses ([13]; compound concentrations: 100 nM and 1000 nM (sheet 'Samples'), CATDS: 1.4075910538655201E-2): 0.735 µM
- potency estimated from few doses ([15]; CATDS: 1.7058744664209799E-2): 0.226 µM

Compound: CS(=O)(=O)Cc1ccc(Nc2nccc(-c3c(-c4cccc(NC(=O)C5CCCCC5)c4)nn4ncccc34)n2)cc1 [GSK350559A]
- potency estimated from few doses [16]: 0.267 µM
- potency estimated from few doses [4, 18]: 2.43 µM
- potency estimated from few doses [17]: 0.932 µM

Compound: NC1=NC(=O)/C(=C/c2ccc3ncccc3c2)S1 [RO4569139-000]
- potency estimated from few doses ([15]; CATDS: 6.7072777002688294E-2): 1.93 µM

Compound: CS(=O)(=O)CCNCc1ccc(-c2ccc3ncnc(Nc4ccc(OCc5cccc(F)c5)c(C(F)(F)F)c4)c3c2)o1 [GW576484X]
- potency estimated from few doses ([11]; compound concentrations: 100 nM and 1000 nM (sheet 'Samples'), CATDS: 5.1625153721040297E-2): 1.83 µM
- potency estimated from few doses ([12]; compound concentrations: 100 nM and 1000 nM (sheet 'Samples'), CATDS: 4.7895996711747497E-2): 2.18 µM
- potency estimated from few doses ([1]; CATDS: 9.5612553502410894E-2): 0.618 µM

Compound: Cl.Cl.Cl.c1ccc(Oc2ccc(Nc3ccnc4cc(-c5ccc(CN6CCNCC6)o5)ccc34)cc2)nc1.c1ccc(Oc2ccc(Nc3ccnc4cc(-c5ccc(CN6CCNCC6)o5)ccc34)cc2)nc1 [GW567142A]
- potency estimated from few doses ([5]; CATDS: 1.8216900253795E-2): 1.58 µM
